Screening data deposited in PubChem by several laboratories.
NTR1 ag = NTR1 (human) agonism. NTR1-U2OS beta-arrestin-GFP spot imaging, agonist mode. P30989. activation, % at 20 µM. hit rate 0.17% among 330,000. AID 493036;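 active = activation at or above 40% of the spot to cytoplasm intensity ratio, with at least 20 cells analyzed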;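 also: 0% = DMSO without peptide and 100% = 100 nM NTR1 peptide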
Target sequence (P30989 whole entry, looked up): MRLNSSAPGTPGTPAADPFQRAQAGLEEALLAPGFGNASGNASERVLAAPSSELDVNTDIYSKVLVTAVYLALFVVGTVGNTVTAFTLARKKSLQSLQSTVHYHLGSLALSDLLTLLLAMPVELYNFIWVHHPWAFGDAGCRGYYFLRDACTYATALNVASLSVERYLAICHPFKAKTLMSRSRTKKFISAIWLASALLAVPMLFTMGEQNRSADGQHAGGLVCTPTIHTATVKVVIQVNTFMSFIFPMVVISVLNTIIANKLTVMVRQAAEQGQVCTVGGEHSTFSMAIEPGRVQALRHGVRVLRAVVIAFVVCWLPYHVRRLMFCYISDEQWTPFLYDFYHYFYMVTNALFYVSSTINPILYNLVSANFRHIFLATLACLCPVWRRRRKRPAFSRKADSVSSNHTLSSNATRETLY
Cardio protect = modulators protecting cardiomyocytes from myocardial damage | H9c2 cardiomyocytes, H2O2 injury protection, ATPLite, 2 h | protection from H2O2 cell death, % at 20 µM | hit rate 0.63% among 360,000 | AID 588492;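 active = compounds giving at least 50% protection of heart cells from peroxide-induced death in the single-dose screen, raw or plate-pattern-corrected value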;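 also: 0% = DMSO wells with peroxide and 100% = DMSO wells without peroxide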
GRIN3A LBD mod = NR3A (human) ligand-binding domain modulation; hit rate 2.5% among 340,000; NR3A LBD differential scanning fluorimetry, Tm shift; 0% = protein alone, 100% = glycine-bound protein; Tm shift relative to glycine control, % at 25 µM; AID 1259313;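 active = melting temperature shift of at least 10% of the positive control shift, at one fixed dose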
AHR activator = activators of human aryl hydrocarbon receptor; P35869; AHR-responsive luciferase reporter cells, luminescence; activation, % at 5 µM; hit rate 2.5% among 320,000; in the data active = activation above about 47%;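 also: 0% = vehicle wells and 100% = reference agonist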
SUMO Mot1 rescue = inhibitors of SUMOylation pathway: yeast Mot1-301 growth rescue. S. cerevisiae Mot1-301 growth rescue, ATP luminescence, 38.5C; percent above DMSO median, 100 means doubled. hit rate 1% among 320,000. AID 2716. growth rescue, % at 18.8 µM;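 active = every valid replicate shows activation above 250% relative to neutral control wells; inactive = the rest, any valid replicate at or below 250%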;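 also: OY570 slx delta 5 strain wells were the positive control but not used for scaling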
AI-2 QS modul = Vibrio harveyi AI-2 quorum sensing modulation; Vibrio harveyi JMH597 AI-2 luminescence/OD600 ratio, 9 h; stronger effect = lower value; strain lacks LuxN and CqsS sensors; 0 = neutral-control median; activity change, % at 7.5 µM; hit rate 0.4% among 300,000; AID 2094; in the data active = activity change below about -75%, passing the limit was not always enough;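 also: luminescence divided by OD600 gain over 9 h not by final OD600 alone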
An asterisk follows results filed as active; · = not tested or not shown. Rows were chosen to be rich in hits. Some 6.2% of all compounds tested hit in one or more screens of this group.

SMILES	NTR1 ag	Cardio protect	GRIN3A LBD mod	AHR activator	SUMO Mot1 rescue	AI-2 QS modul
COc1ccc(OCC(O)Cn2cnc(-c3ccc(Br)cc3)c2)cc1 (stereo not given)	0	-12	-10	23	-7	-5
CCCC(=O)Nc1nn(C)c2nc3ccc(C)cc3cc12	1	1	3	7	19	-3
O=C(c1cnc(N2CCN(c3ncccn3)CC2)c2ccccc12)N1CCN(c2ccccn2)CC1	0	-2	0	-1	-5	24
CCNC(=O)CC1C(=O)N(c2ccc(F)cc2)C(=S)N1CCc1ccncc1 (stereo not given)	-1	2	0	2	3	6
COc1ccc(OC)c2c1sc(=NC(=O)C1CCCCC1)n2C	4	-3	0	1	5	5
N#CCCn1cc(/C=C2\NC(=S)N(c3ccccc3)C2=O)c(-c2ccc(F)cc2)n1	8	-6	10*	2	8	30
COc1ccc(-c2cc(C(=O)NCC3CCCO3)c3ccccc3n2)c(OC)c1 (stereo not given)	0	5	-2	5	6	10
COc1ccc(C(=O)c2c3ccccc3[n+]([O-])n2CCCN)cc1	0	8	1	13	15	10
CSc1nc(N)nc(SCC(=O)Nc2cccc(F)c2)c1C#N	·	-18	26*	6	-18	25
O=C(NN/C(=N/S(=O)(=O)c1ccc(Cl)cc1)c1ccccc1)c1ccc(O)cc1	1	-2	37*	-1	-26	-12
O=C(Nc1cc(=O)c2ccccc2o1)N1CCCCC1	6	104*	0	2	190	17
CCc1ccc(C2NC(=S)NC3=C2C(=O)CC(C)(C)C3)cc1 (stereo not given)	1	6	21*	1	20	14
Cc1nc(NC(=O)/C=C/c2ccccc2)sc1C(=O)Nc1cccc(Cl)c1	4	14	32*	8	3	7
CCOC(=O)c1c(-c2ccc(C)o2)csc1NC(=O)COC(=O)c1ccc(NC(N)=O)cc1	24	61*	-5	9	46	16
CCOC(=O)C1CCN(C(=O)c2ccc(Cl)c(S(=O)(=O)N3CCOCC3)c2)CC1	0	-2	0	2	·	25
COc1ccc2[nH]c(=O)c(CN(CCO)S(=O)(=O)c3c(C)ccc4nsnc34)cc2c1	-1	19	0	4	-13	8
CC(=O)Nc1ccc2c(c1)C(=O)c1cccc(C(=O)O)c1-2	·	3	14*	·	·	·
CCCN1CCN(CCCNC(=O)Cn2nc(C)n3c(cc4cc(F)ccc43)c2=O)CC1	0	-2	-1	4	129	3
Cc1ccc(C(=O)OCC(=O)Nc2ccccc2)cc1NC(=O)c1ccco1	-1	5	0	4	-5	19
COc1ccc(NC(=O)c2ccc(-n3cccn3)c([N+](=O)[O-])c2)cc1	-1	-1	0	-6	33	37
Cc1ccc(C)c(NC(=O)Nc2ccc3c(c2)OCO3)c1	0	3	0	64*	-6	11
O=C(Nc1ncc2c(n1)-c1ccccc1CC2)c1ccc(F)cc1	0	4	1	65*	-13	-8
N=c1c2ccccc2nc2n1CCCCC2	·	-8	·	·	·	·
COc1ccccc1N=c1oc2c(OC)cccc2cc1C(=O)NCc1ccco1	10	6	2	17	-8	19
CCn1c(/C=C/c2ccccc2)nc2ccccc2c1=O	0	6	0	79*	401	-4
SMILES	NTR1 ag	Cardio protect	GRIN3A LBD mod	AHR activator	SUMO Mot1 rescue	AI-2 QS modul
COc1cccc2[nH]c3c(N4CCC5(CC4)OCCO5)ncnc3c12	0	9	-1	37	10	1
C(=N\n1cnnc1)/c1cccc(OCCOc2ccccc2)c1	1	31	0	64*	10	3
O=C(Nc1ccc(Cl)cc1)c1ccc(-n2cccn2)c([N+](=O)[O-])c1	4	-19	23*	-4	0	17
COCCN(Cc1ccccc1)C(=O)c1cc(-c2ccc(OC)c(OC)c2)nc2ccccc12	8	26	0	29	-7	24
CCC(=O)Nc1ccc(NC(=S)NC(=O)/C=C/c2ccccc2)cc1	0	5	15*	7	-19	0
C=CCN(C(=O)CNC(=O)c1ccco1)C(C(=O)NC1CCCCC1)c1ccc(F)cc1 (stereo not given)	-3	3	5	-1	·	1
Cc1cc(C(F)(F)F)c(C#N)c(SCC(=O)Nc2nc3ccccc3s2)n1	7	-12	12*	57*	139	10
Cc1ccc(Cn2c(C3CCCN3c3nc(C)cs3)nc3cc(C(F)(F)F)ccc32)cc1 (stereo not given)	6	-19	-6	7	183	29
Cc1noc(C(=O)Nc2ccc(Cl)cc2)c1Cl	2	·	·	1	7	19
O=C(CSc1nc2ccccc2s1)NNC(=S)Nc1ccc(Br)cc1	6	-11	27*	53*	-10	-3
COc1ccc(-c2cc(C(F)F)n3ncc(C(=O)N4CCc5ccccc54)c3n2)cc1	3	3	-1	3	-6	16
Cc1cc(/C=C2/NC(=O)N(Cc3ccccc3F)C2=O)c(C)n1C	-1	4	0	76*	-5	35
COc1cc(/C=N/NC(=O)c2ccncc2)ccc1OC(=O)c1cccc(Br)c1	16	10	-17	6	66	5
COc1ccc(-n2nnnc2C(c2cccc(OC)c2OC)N2CCN(C/C=C/c3ccccc3)CC2)cc1 (stereo not given)	·	2	·	·	·	·
Nc1ccn([C@@H]2O[C@H](C(=O)N3CCCN(Cc4cccs4)CC3)[C@@H](O)[C@H]2O)c(=O)n1	·	0	·	·	·	·
CCN(c1ccccc1)S(=O)(=O)c1cc(C(=O)Nc2ccc(F)c(F)c2)ccc1F	15	-21	10*	7	12	18
O=C(Cc1ccccc1)N/N=C/c1cc(Br)cc(Br)c1O	1	24	12*	2	30	18
Cn1cccc1/C=C1\SC(=S)N(NC(=O)c2cccc(Cl)c2)C1=O	·	8	13*	-1	26	·
C[C@@H](NC(=O)c1[nH]cnc1C(=O)Nc1ccccc1)c1ccccc1	27	24	-7	17	1	·
COc1ccc(C2CC(=O)Oc3cc(C)cc(C)c32)cc1 (stereo not given)	0	-18	2	·	·	·
Cc1ccc(Nc2nnc(SCC(=O)c3ccc(Br)s3)s2)c(C)c1	3	-5	1	60*	-3	15
COc1ccc2[nH]c(=O)c(CN(Cc3nnnn3Cc3ccccc3)CC3CCCO3)cc2c1 (stereo not given)	0	67*	1	16	41	27
CCOc1ccc(S(=O)(=O)Nc2ccc(C(=O)NCC(C)(C)N3CCOCC3)cc2)cc1	0	-4	-2	1	0	23
COc1ccc(CN(C(=O)CCC(=O)Nc2cc(C)on2)C(C(=O)NC(C)(C)C)c2cccc(OC)c2OC)cc1 (stereo not given)	0	0	-1	0	91	-3
COc1ccc(/C=N/OCC(=O)N=Nc2c(O)[nH]c3ccc(Br)cc23)cc1OC	6	22	-25	78*	6	12
